Sampled rows, rich in hits. Any-hit rate of the full collection: about 2.6%.
COUP-TFII inh = NR2F2 transcriptional activity inhibitors, primary screen, cell-based, luciferase reporter, HEK293T, luminescence; inhibition, % at 8.6 µM; AID 686940, 2013; 370,000 tested, 0.7% active; HEK293T NGFI-A luciferase reporter;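 active = inhibition above a per-plate cutoff, mean inhibition of test wells between control levels plus 3 SD, cut at about 38% in these data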;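 note: cells cotransfected with COUP-TFII expression vector driving the NGFI-A reporter; 0% = median of COUP-TF2 test wells and 100% = reporter-only cells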
Target sequence (P24468 whole entry, looked up): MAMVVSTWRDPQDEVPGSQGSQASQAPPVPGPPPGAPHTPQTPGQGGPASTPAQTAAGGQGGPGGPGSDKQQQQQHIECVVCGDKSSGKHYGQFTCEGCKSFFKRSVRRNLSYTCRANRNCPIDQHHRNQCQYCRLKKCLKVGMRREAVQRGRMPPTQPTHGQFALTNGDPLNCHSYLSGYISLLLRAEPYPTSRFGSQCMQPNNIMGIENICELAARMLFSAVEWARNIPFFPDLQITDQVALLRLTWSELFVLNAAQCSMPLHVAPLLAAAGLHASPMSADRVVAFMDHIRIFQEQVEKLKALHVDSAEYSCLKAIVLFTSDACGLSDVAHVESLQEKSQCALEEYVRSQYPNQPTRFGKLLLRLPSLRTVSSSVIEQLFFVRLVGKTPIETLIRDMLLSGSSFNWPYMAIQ
H9c2 protect = cardioprotection against H2O2-induced cell death, primary screen, uHTS, H9c2 cells, ATPLite luminescence. H9c2 cardiomyocytes, H2O2 injury protection, 2 h. protection from H2O2 cell death, % at 20 µM. 360,000 tested, 0.63% active;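 active = compounds giving at least 50% protection of heart cells from peroxide-induced death in the single-dose screen, raw or plate-pattern-corrected value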;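 note: 0% = DMSO wells with peroxide and 100% = DMSO wells without peroxide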
Gli-Sufu block = Gli-Sufu pathway antagonists, primary screen, luciferase luminescence, Sufu-KO-LIGHT cells, uHTS; Sufu-KO-LIGHT fibroblasts, Gli luciferase reporter luminescence; inhibition, % at 5 µM; 340,000 tested, 0.74% active; AID 588413, 2011;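 active = inhibition above about 55%, limit read from the data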;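 note: 0% = DMSO-treated cells and 100% = wells with medium but no cells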
697 NFkB inh = inhibitors of PMA/ionomycin-induced NF-kB reporter, 697 cells, primary screen, B-cell NF-kB inhibitor project, cell-based, luminescence, uHTS; 697 B-cell NF-kB luciferase reporter, 16 h; inhibition, % at 4 µM; 330,000 tested, 0.33% active; in the data active = inhibition above about 35%
Jurkat NFkB inh = inhibitors of induced NF-kB luciferase reporter, primary screen, TCR NF-kB activation inhibitor project, cell-based, luminescence, uHTS; 330,000 tested, 0.53% active; AID 435003, 2010; Jurkat, PMA/ionomycin-induced NF-kB luciferase reporter; inhibition, % at 4 µM; in the data active = inhibition above about 50%
TAG inh = inhibitors of triacylglycerol accumulation, primary screen, cell-based, uHTS, fluorescence, H9c2 | H9c2 cells, Nile Red lipid (TAG) fluorescence; cells loaded with 200 µM oleic acid | 230,000 tested, 0.66% active | inhibition, % at 12.5 µM | AID 651582, 2012;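 active = pattern-corrected inhibition of lipid staining of at least 50% with the nuclear-stain viability signal not falling by more than 50%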;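 note: 0% = DMSO wells and 100% = triacsin C control wells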
Gli-Sufu confirm = Gli-SUFU pathway antagonists, confirmation, single concentration, luciferase luminescence, Sufu-KO-LIGHT cells. shares compounds with Gli-Sufu block. Gli luciferase reporter. inhibition, % at 5 µM. 2,500 tested, 40% active;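 active = mean inhibition at 5 µM reaching about 45%, limit read from the data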;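 note: plate controls were DMSO-treated cells for no effect and wells lacking cells for full effect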
SufuKO cytotox = cytotoxicity in Sufu-KO-LIGHT cells, confirmation, cytotoxicity control for Gli-SUFU antagonist project, cell-based, ATP luminescence, single concentration. cytotoxicity, % at 5 µM. shares compounds with Gli-Sufu block. 2,500 tested, 32% active;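 active = mean cytotoxicity at 5 µM above about 25%, limit read from the data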;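 note: cells exposed to compound overnight for roughly 16 to 18 hours; plate controls were DMSO wells with cells for no effect and medium without cells for full effect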
Wnt3a counter = Wnt3a reporter signal inhibition, confirmation, counter-screen for Gli-SUFU antagonist project, Wnt-LIGHT cells, luminescence, single concentration | shares compounds with Gli-Sufu block | Wnt3a-driven luciferase reporter | inhibition, % at 6.25 µM | 2,500 tested, 20% active | AID 651995, 2013;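 active = mean inhibition above about 25%, limit read from the data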
An asterisk follows results filed as active; . = not tested or not shown.

SMILES	COUP-TFII inh	H9c2 protect	Gli-Sufu block	697 NFkB inh	Jurkat NFkB inh	TAG inh	Gli-Sufu confirm	SufuKO cytotox	Wnt3a counter
CC(Oc1cccc2c1OC(C)(C)C2)C(=O)O (stereo not drawn)	-10.4	-8.1	96.0*	-9.0	-0.7	0.1	10.4	-7.0	12.2
COc1ccc(-c2cc(C(F)(F)F)n3ncc(C(=O)N4CCCCC4c4cccnc4)c3n2)cc1 (stereo not drawn)	-17.8	16.7	52.3	0.7	-4.9	15.0	30.1	11.3	9.2
COc1ccc(CN(C)C(C#Cc2ccccc2)Cc2ccccc2)c(OC)c1 (stereo not drawn)	-1.7	.	.	.	.	.	.	.	.
COC(=O)C1=C(C)N(Cc2ccccc2C(F)(F)F)C(=NCc2ccc(OC)cc2)NC1c1ccc(C(F)(F)F)cc1 (stereo not drawn)	-1.7	.	.	.	.	.	.	.	.
C=CCN1[C@@H](C)[C@H](c2ccccc2)Oc2cccc(N3CCCC3)c2S1(=O)=O	-2.5	.	.	.	.	.	.	.	.
COc1cc(NC(=O)C2CCN(c3nnc(-n4cccc4)s3)CC2)cc(OC)c1	10.8	.	.	.	.	.	.	.	.
CC(=O)Nc1sc2c(c1-c1nc(-c3ccccc3)cs1)CCN(C(C)C)C2	-35.4	.	.	.	.	.	.	.	.
CCCCNC(=S)N(C)/N=C/c1ccc2c(c1)OCO2	-1.2	-6.4	99.3*	-22.9	-29.8	5.2	20.7	22.8	8.2
O=c1[nH]c(-c2ccccc2)cn1C1CCN(Cc2ccc(-c3nc4ccc(Br)cc4nc3-c3ccccc3)cc2)CC1	-6.2	.	.	.	.	.	.	.	.
CCOC(=O)[C@@]12CCCC=C1N(CCc1ccc(Cl)cc1)C(=O)[C@H]2CC(=O)NCc1cccc2ccccc12	-8.2	.	.	.	.	.	.	.	.
CN(C)/C=C1/NC(=S)NC1=O	-15.8	5.1	63.1*	2.2	-59.3	4.8	10.0	2.8	14.2
COc1ccc(OC)c(C(=O)COC(=O)c2cc(C)oc2C)c1	-1.1	-10.2	3.3	-0.6	5.9	-58.1	.	.	.
COC(=O)c1c(-n2cnnn2)sc(C)c1C	8.5	0.0	50.3	13.7	8.7	.	19.6	2.2	-41.4
COc1cccc(C(=O)C2CCCN(C(=O)c3ccc(C#CC(C)(C)O)cc3)C2)c1 (stereo not drawn)	17.6	-5.4	59.5*	-24.7	-17.5	18.8	17.6	14.0	-45.0
S=c1[nH]nc(-c2cccc(Cl)c2)n1/N=C/c1ccc(-c2ccccc2Br)o1	6.9	-12.8	10.0	-0.3	-5.9	12.2	.	.	.
CC1CCCCC1NS(=O)(=O)c1ccc(S(=O)(=O)NCc2ccncc2)cc1 (stereo not drawn)	.	.	67.1*	23.5	47.7	.	58.9*	24.4	19.9
O=C(CCN1CCN(C/C=C/c2ccccc2)CC1)Nc1ccc(Cl)cc1	9.7	1.6	54.9	16.9	-4.4	.	15.1	23.9	-32.0
CNC(C#Cc1ccccc1)c1ccccc1C(F)(F)F (stereo not drawn)	20.1	.	.	.	.	.	.	.	.
COC(=O)[C@]12C[C@H](CC(=O)NCCCN3CCCC3=O)C(=O)N(Cc3ccco3)C1=C[C@H](C(C)C)O[C@@H]2C1CC1	8.0	.	.	.	.	.	.	.	.
Cc1nn(C)cc1CN1CCCC(C(=O)c2ccc(-c3ccccc3)cc2)C1 (stereo not drawn)	-4.1	-12.4	53.5	0.1	11.5	-19.9	25.0	21.6	-58.6
CCOC(=O)c1ccc(NC(=O)c2nc[nH]c2C(=O)NCCCNC(=O)c2[nH]cnc2C(=O)Nc2ccc(C(=O)OCC)cc2)cc1	-1.9	44.5	-15.2	8.4	3.5	13.0	.	.	.
CCOC(=O)c1sc(NC(=O)c2cccc(S(=O)(=O)N3CCc4ccccc43)c2)c(C#N)c1C	3.5	-15.3	73.0*	-10.7	3.8	3.2	78.2*	16.3	72.0*
O=C1CN(C(=O)COC(=O)c2oc3ccccc3c2COc2ccccc2)c2ccccc2N1	4.2	8.1	5.1	-11.5	14.8	.	.	.	.
COc1ccccc1N(C)S(=O)(=O)c1ccc(C(=O)NCc2ccccc2CN2CCCC2)cc1	-10.2	-10.4	52.4	.	.	-3.3	33.8	16.9	-33.5
CCN(c1ccccc1)S(=O)(=O)c1ccc(N2CCN(c3ccc(O)cc3)CC2)nc1	24.9	-9.5	55.2*	-21.2	-1.5	-37.2	29.0	3.7	-23.5
SMILES	COUP-TFII inh	H9c2 protect	Gli-Sufu block	697 NFkB inh	Jurkat NFkB inh	TAG inh	Gli-Sufu confirm	SufuKO cytotox	Wnt3a counter
COc1cccc(NC(=O)Nc2nc3ncccn3c2-c2ccc(C)cc2)c1	-32.0	.	.	.	.	.	.	.	.
CCn1cc(CN2CCC(n3nccc3NC(=O)CCc3ccccc3)CC2)cn1	4.9	1.8	83.5*	12.3	9.3	-4.1	33.8	11.9	9.4
COC(=O)C1CN(C2CCCC2)CCS(=O)(=O)N1Cc1cn(Cc2ccc(Cl)cc2)nn1 (stereo not drawn)	8.0	.	.	.	.	.	.	.	.
O=C(NCc1ccco1)O[C@@H]1CC[C@@]23CCCN2C(=O)CCC[C@H]3C1	11.2	.	.	.	.	.	.	.	.
CCN=C1NC(c2ccc(C(F)(F)F)cc2)C(C(=O)OC)=C(C)N1Cc1cccc(C(F)(F)F)c1 (stereo not drawn)	2.0	.	.	.	.	.	.	.	.
O=C(Nc1nc(-c2cccs2)cs1)c1cccc(S(=O)(=O)N2CCCCCC2)c1	10.4	6.5	61.1*	-30.8	-17.5	5.5	57.6*	-5.4	-81.1
CCOC(=O)N1CCN(C(=O)CSCC(=O)Nc2nc(-c3ccc(OC)cc3)cs2)CC1	-11.2	0.5	-34.1	-8.2	-1.6	.	.	.	.
CCC[C@H]1[C@@H](NCc2cccs2)CC[C@@]23CCCN2C(=O)CCC[C@@H]13	18.6	.	.	.	.	.	.	.	.
Nc1nc(-c2ccco2)nn1C(=O)c1ccc(Cl)cc1	11.8	-3.0	-18.5	16.4	-6.5	12.9	.	.	.
CC(=O)OCC(=O)N1CCN(C(=O)C(=O)c2cccc(C(F)(F)F)c2)CC1	5.5	.	.	.	.	.	.	.	.
O=C([C@@H]1C[C@H]1c1ccccc1)N1CCC(Oc2cccnc2)CC1	-5.2	.	.	.	.	.	.	.	.
COCc1cc(C)nc(SCC(=O)Oc2ccccc2)c1C#N	4.7	5.2	6.8	1.9	-8.5	0.1	.	.	.

High-throughput results from PubChem BioAssay.
